PubChem BioAssay (NCI)
This is part of a sample that, as a whole, favours compounds with a hit. Of some 79,000 tested, about 15% had one in any assay. Active and inactive are the calls of the source. No stated cut-off is given here; in the data, active means growth inhibition above about 70%; inactive means the rest.

Legend:
[1] = NCI Yeast Anticancer Drug Screen. Data for the rad52 strain (AID 147);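 further: 0% = growth of vehicle-treated control cultures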; conditions: S. cerevisiae rad52 mutant growth inhibition, active compounds read high
Summary of the method: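 Measured: yeast growth inhibition. System: strain with a defined DNA damage repair alteration. Reference: vehicle-treated control cultures.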

[2] = NCI Yeast Anticancer Drug Screen. Data for the wt1 strain (AID 149);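 further: 0% = growth of vehicle-treated wt1 cultures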; conditions: S. cerevisiae wt1 strain (SPY 50644) growth inhibition, active compounds read high
Summary of the method: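 Using yeast strain wt1, compound-induced growth inhibition was determined against vehicle-treated cultures.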

[3] = NCI Yeast Anticancer Drug Screen. Data for the rad50EPP+ strain (AID 151);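 further: 0% = growth of vehicle-treated control cultures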; conditions: S. cerevisiae rad50 mutant strain, active compounds read high
Summary of the method: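 One strain with a rad50 alteration (rad50EPP+) was compound-treated, its growth then compared to that of vehicle controls.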

[4] = NCI Yeast Anticancer Drug Screen. Data for the mgt1 strain (AID 153); conditions: S. cerevisiae mgt1 mutant growth inhibition, active compounds read high
Summary of the method: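 After exposure of the mgt1 yeast mutant to compound, growth was measured and reported as inhibition compared with vehicle controls.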

[5] = NCI Yeast Anticancer Drug Screen. Data for the rad50 strain (AID 155);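 further: 0% = growth of vehicle-only cultures of the same strain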; conditions: S. cerevisiae rad50 strain growth inhibition, active compounds read high
Summary of the method: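 Relative growth inhibition (compound vs vehicle) was measured in yeast with a defined repair-gene alteration.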

[6] = NCI Yeast Anticancer Drug Screen. Data for the mec2-1 strain (AID 157); conditions: S. cerevisiae mec2-1 strain, active compounds read high
Summary of the method: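 Test agents were screened against the mec2-1 yeast strain, with defined DNA repair or cell cycle alteration. Growth was scored as inhibition against vehicle-only controls.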

[7] = NCI Yeast Anticancer Drug Screen. Data for the rad14 strain (AID 159);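 further: 0% = growth of vehicle-treated control cultures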; conditions: S. cerevisiae rad14 strain growth inhibition, active compounds read high
Summary of the method: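 Screen for anticancer potential: a yeast strain altered in DNA damage repair is grown with compound, and reduced growth is quantified against vehicle controls.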

[8] = NCI Yeast Anticancer Drug Screen. Data for the sgs1 mgt1 strain (AID 161);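 further: 0% = growth of cultures given vehicle only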; conditions: S. cerevisiae sgs1 mgt1 strain, active compounds read high
Summary of the method: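 Genetically altered yeast, compound exposure, growth inhibition relative to vehicle.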

[9] = NCI Yeast Anticancer Drug Screen. Data for the CLN2oe strain (AID 163);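 further: 0% = growth of vehicle-only control cultures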; conditions: S. cerevisiae CLN2oe strain, active compounds read high
Summary of the method: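 Here, growth inhibition in a cell-cycle-altered yeast strain after compound exposure was quantified against vehicle control growth.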

[10] = NCI Yeast Anticancer Drug Screen. Data for the cln2 rad14 strain (AID 165);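 further: 0% = growth equal to vehicle treated cultures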; conditions: S. cerevisiae cln2 rad14 strain, active compounds read high
Summary of the method: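 Growth of compound-exposed yeast (cln2 rad14 genotype) measured and expressed as inhibition relative to vehicle.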

[11] = NCI Yeast Anticancer Drug Screen. Data for the bub3 strain (AID 167); conditions: S. cerevisiae bub3 mutant strain, active compounds read high
Summary of the method: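 Screening used yeast with an engineered genetic alteration affecting cell cycle control. Compound-exposed cultures were compared with vehicle cultures, and reduced growth was taken as inhibition.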

[12] = NCI Yeast Anticancer Drug Screen. Data for the wt2 strain (AID 169);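 further: 0% = growth of vehicle-treated yeast cultures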; conditions: S. cerevisiae wt2 strain growth inhibition, active compounds read high
Summary of the method: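 Genetically defined yeast strains from a DNA-repair/cell-cycle panel were used. Compound-exposed yeast growth was measured, and the inhibition was calculated relative to vehicle treatment.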

[13] = NCI Yeast Anticancer Drug Screen. Data for the mlh1 strain (AID 171);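 further: 0% = growth of vehicle-treated control cultures of the same strain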; conditions: S. cerevisiae mlh1 strain growth inhibition, active compounds read high
Summary of the method: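 Here the genetically defined yeast mutant is grown with each compound, and the extent to which its growth falls below that of vehicle-exposed cells is reported.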

[14] = NCI Yeast Anticancer Drug Screen. Data for the sgs1 strain (AID 173);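 further: 0% = growth of vehicle-only control cultures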; conditions: S. cerevisiae sgs1 mutant, active compounds read high
Summary of the method: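 Relative growth inhibition, referenced to vehicle, was determined in a yeast strain with a defined alteration affecting DNA damage repair or cell cycle control after compound exposure.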

[15] = NCI Yeast Anticancer Drug Screen. Data for the mlh1 rad18 strain (AID 175); conditions: S. cerevisiae mlh1 rad18 strain growth inhibition, active compounds read high
Summary of the method: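 In this whole-cell yeast screen, a strain with altered DNA damage repair is challenged with compound, and its growth is measured against matched vehicle-treated controls.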

[16] = NCI Yeast Anticancer Drug Screen. Data for the rad18 strain (AID 177); conditions: S. cerevisiae rad18 mutant growth inhibition, active compounds read high
Summary of the method: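 Screen uses a yeast strain with a defined lesion in DNA damage repair; compound effect is read as loss of growth compared to untreated vehicle cultures.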

[17] = at 5.0 µM (retest, dose inferred, filed as 0.5)
[18] = at 50.0 µM (retest, dose inferred, filed as 5.0)

Measured: growth inhibition

CCOc1ccc2nc3ccccc3c(N)c2c1
active: [1]; at 33.0 µM 91% | [1]; at 100.0 µM 97% | [2]; at 33.0 µM 83% | [2]; at 100.0 µM 94% | [3]; at 100.0 µM 90% | [4]; at 33.0 µM 83% | [4]; at 100.0 µM 94% | [5]; at 33.0 µM 89% | [5]; [18] 81% | [5]; at 50.0 µM 91.2% | [5]; at 100.0 µM 97% | [6]; at 33.0 µM 80% | [6]; [18] 82% | [6]; at 50.0 µM 83.7% | [6]; at 100.0 µM 97% | [7]; at 33.0 µM 87% | [7]; at 100.0 µM 92% | [8]; [18] 86% | [8]; at 50.0 µM 81.2% | [9]; at 100.0 µM 92% | [10]; [18] 84% | [10]; at 50.0 µM 86.2% | [11]; at 33.0 µM 78% | [11]; [18] 84% | [11]; at 50.0 µM 87.1% | [11]; at 100.0 µM 90% | [12]; at 33.0 µM 89% | [12]; at 100.0 µM 98% | [13]; at 33.0 µM 90% | [13]; at 100.0 µM 98% | [14]; at 33.0 µM 88% | [14]; at 100.0 µM 97% | [15]; [18] 82% | [15]; at 50.0 µM 89.5% | [16]; at 33.0 µM 83% | [16]; at 100.0 µM 97%
inactive: [1]; at 1.2 µM 13% | [1]; at 3.7 µM 22% | [1]; at 11.0 µM 60% | [2]; at 1.2 µM 7% | [2]; at 3.7 µM 13% | [2]; at 11.0 µM 37% | [3]; at 1.2 µM 2% | [3]; at 3.7 µM 4% | [3]; at 11.0 µM 21% | [3]; at 33.0 µM 59% | [4]; at 1.2 µM 0% | [4]; at 3.7 µM 9% | [4]; at 11.0 µM 35% | [5]; at 1.2 µM 7% | [5]; at 3.7 µM 21% | [5]; [17] 0% | [5]; at 11.0 µM 50% | [6]; at 1.2 µM 5% | [6]; at 3.7 µM 4% | [6]; [17] 21% | [6]; at 11.0 µM 19% | [7]; at 1.2 µM 4% | [7]; at 3.7 µM 23% | [7]; at 11.0 µM 50% | [8]; [17] 32% | [9]; at 1.2 µM 7% | [9]; at 3.7 µM 16% | [9]; at 11.0 µM 33% | [9]; at 33.0 µM 68% | [10]; [17] 46% | [11]; at 1.2 µM -20% | [11]; at 3.7 µM -2% | [11]; [17] 14% | [11]; at 11.0 µM 16% | [12]; at 1.2 µM 7% | [12]; at 3.7 µM 18% | [12]; at 11.0 µM 49% | [13]; at 1.2 µM 7% | [13]; at 3.7 µM 8% | [13]; at 11.0 µM 47% | [14]; at 1.2 µM 10% | [14]; at 3.7 µM 24% | [14]; at 11.0 µM 51% | [15]; [17] 10% | [16]; at 1.2 µM 4% | [16]; at 3.7 µM 8% | [16]; at 11.0 µM 30%

CN(C)CC1=Nc2cccc3cccc(c23)N1
active: [4]; at 100.0 µM 87% | [5]; at 50.0 µM 90.8% | [5]; at 100.0 µM 79% | [6]; at 50.0 µM 87.4% | [6]; at 100.0 µM 85% | [7]; at 100.0 µM 88% | [8]; at 50.0 µM 88.6% | [11]; at 50.0 µM 90% | [11]; at 100.0 µM 85% | [13]; at 100.0 µM 87% | [15]; at 50.0 µM 90.2% | [16]; at 100.0 µM 70%
inactive: [1]; at 1.2 µM -4% | [1]; at 3.7 µM -6% | [1]; at 11.0 µM -10% | [1]; at 33.0 µM 2% | [1]; at 100.0 µM 60% | [2]; at 1.2 µM 2% | [2]; at 3.7 µM -5% | [2]; at 11.0 µM -6% | [2]; at 33.0 µM -4% | [2]; at 100.0 µM 21% | [3]; at 1.2 µM -2% | [3]; at 3.7 µM -3% | [3]; at 11.0 µM -2% | [3]; at 33.0 µM -8% | [3]; at 100.0 µM 13% | [4]; at 1.2 µM -9% | [4]; at 3.7 µM -1% | [4]; at 11.0 µM -7% | [4]; at 33.0 µM 9% | [5]; at 1.2 µM -7% | [5]; at 3.7 µM 1% | [5]; [17] -17% | [5]; at 11.0 µM 4% | [5]; at 33.0 µM 51% | [5]; [18] 30% | [6]; at 1.2 µM -3% | [6]; at 3.7 µM -3% | [6]; [17] -12% | [6]; at 11.0 µM -5% | [6]; at 33.0 µM 3% | [6]; [18] 17% | [7]; at 1.2 µM -2% | [7]; at 3.7 µM 0% | [7]; at 11.0 µM 1% | [7]; at 33.0 µM 51% | [8]; [17] -21% | [8]; [18] 41% | [9]; at 1.2 µM -4% | [9]; at 3.7 µM -8% | [9]; at 11.0 µM 5% | [9]; at 33.0 µM 3% | [9]; at 100.0 µM 61% | [10]; [17] -39% | [10]; [18] -16% | [10]; at 50.0 µM 6.8% | [11]; at 1.2 µM -5% | [11]; at 3.7 µM -4% | [11]; [17] -26% | [11]; at 11.0 µM -3% | [11]; at 33.0 µM 17% | [11]; [18] 58% | [12]; at 1.2 µM -2% | [12]; at 3.7 µM -5% | [12]; at 11.0 µM -6% | [12]; at 33.0 µM 10% | [12]; at 100.0 µM 64% | [13]; at 1.2 µM 0% | [13]; at 3.7 µM -12% | [13]; at 11.0 µM -5% | [13]; at 33.0 µM 24% | [14]; at 1.2 µM -1% | [14]; at 3.7 µM -5% | [14]; at 11.0 µM -5% | [14]; at 33.0 µM 7% | [14]; at 100.0 µM 68% | [15]; [17] -32% | [15]; [18] 46% | [16]; at 1.2 µM -3% | [16]; at 3.7 µM -20% | [16]; at 11.0 µM -14% | [16]; at 33.0 µM 1%
